Screening results: PubChem, The Scripps Research Institute Molecular Screening Center
The sample as a whole holds a higher share of hits than the screen did.
TTR transcr act: TTR transcription activators in neuroblastoma reporter cells, primary screen, cell-based, luminescence, SH-SY5Y, TTR promoter Gaussia luciferase; 1.3% of 92,000 active; activation, % at 16.7 µM; 100% = recombinant luciferase protein wells; AID 1117267, 2014;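 active means activation above the mean of all tested compounds plus 3 SD, cut at about 9.5% in these data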;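 further: cells exposed to compounds for one day before reading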
HuH7 TTR inh: TTR promoter reporter inhibitors in hepatoma cells, counter-screen for TTR transcription activator project, cell-based, luminescence, HuH7 hepatoma; HuH7 TTR promoter-Gaussia luciferase reporter; inhibition, % at 16.7 µM; 4% of 1,100 active; shares compounds with TTR transcr act; AID 1117279, 2014;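 active means average inhibition above the solvent-only control wells' mean plus 3 SD, cut at about 15% in these data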;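 further: inhibitors lower well luminescence so higher value means more inhibition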
TTR up confirm: TTR transcription activators, retest, confirmation, cell-based, luminescence, SH-SY5Y, triplicate. 1,100 tested, under 10 active. shares compounds with TTR transcr act. activation, % at 16.7 µM. SHSY5Y TTR promoter Gaussia luciferase; 100% = purified Lucia enzyme wells, no cells;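 active means mean activation above a set limit taken from the earlier primary screen, cut at about 11% in these data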
Of the large screens only hits and unclear results are named; the others gave an inactive call (follow-up assays come after a bar, where shown).

Cc1cccc(Cn2c(=O)c3c(nc4n3CCN4Cc3ccco3)n(C)c2=O)c1	none
O=C1CCCN2N=C(SCC(=O)Nc3nccs3)SC2=N1	none
COC(=O)[C@@H]1C[C@H]1[C@@H](NS(=O)(=O)c1ccccc1)c1ccccc1	TTR transcr act 10 | HuH7 TTR inh inactive | TTR up confirm inactive
COC(=O)[C@@]12CCCCC3=C1N(CCC3)C(=O)[C@H]2CC(=O)NCCC(C)C	none
CC(=O)c1cnc2cc(-c3cccc(Br)c3)nn2c1C	TTR transcr act 9.7 | HuH7 TTR inh inactive | TTR up confirm inactive
CCn1c(C(O)c2cc(OC)c(OC)c(OC)c2)nc2ccccc21 (stereo not drawn)	none
CCn1cnc2c1c(=O)n(CC(=O)O)c(=O)n2Cc1ccccc1	none
CCOC(=O)CCC(NC(=O)CCCCC(=O)NC(CCC(=O)OCC)C(=O)OCC)C(=O)OCC (stereo not drawn)	none
COc1ccc2cc(-c3cn(C(=O)N(c4ccccc4)c4ccccc4)nn3)ccc2c1	none
O=C1N2CCc3ccccc3C2CS(=O)(=O)N1CCc1ccccc1 (stereo not drawn)	none
O=[N+]([O-])c1cccc(NC(=S)N2CCOCC2)c1	none
CC(C)(C)S(=O)N1C[C@@H]2CC(=O)C(c3ccccc3)=C2[C@H]1CCO (stereo partly drawn)	none
CCC[C@H]1[C@@H](OC(=O)NCc2ccc(C(F)(F)F)cc2)CC[C@@]23CCCN2C(=O)CCC[C@@H]13	none
OC(COC(c1ccc(Cl)cc1)c1ccc(Cl)cc1)CN1CCN(c2ccccn2)CC1 (stereo not drawn)	none
O=C(NCCCNC(=O)c1cccs1)c1cccs1	none
CCCCC(=O)Nc1ccc(Br)cn1	none
CCCC[C@H](C(=O)N(CC)c1ccccc1)[C@@H](O)c1ccc(Cl)cc1	none
Cc1cccc(C)c1NC(=O)CN(C)C(=O)c1cc(S(=O)(=O)N(C)C)ccc1N1CCCC1	none
COC(=O)[C@]12C[C@H](CC(=O)NCc3ccc(OC)c(OC)c3)C(=O)N(Cc3cccc4ccccc34)C1=C[C@H](C1CCCC1)O[C@@H]2C	none
COc1ccc(NC(=O)c2oc3ccccc3c2CSC)cc1S(=O)(=O)N1CCOCC1	none
COC(=O)c1ccccc1SC1CC(=O)N(c2ccccc2)C1=O (stereo not drawn)	TTR transcr act 21 | HuH7 TTR inh inactive | TTR up confirm inactive
COc1ccc(CCN=C(N)NS(=O)(=O)c2cccs2)cc1OC	none
O=C(Nc1cccc(F)c1)OCCN1CCCC12CCC(c1ccccc1)CC2 (stereo not drawn)	none
C[C@H]1CCC/C=C/C(=O)c2c(cc(O)c(Cl)c2O)CC(=O)O1	none
Cc1ccc(SCC(=O)NCCSCc2ccccc2)cc1	none
Cc1ccsc1C(=O)Nc1nnc(-c2ccco2)o1	TTR transcr act 16 | HuH7 TTR inh inactive | TTR up confirm inactive
COC(CNC(=O)[C@H](Cc1c[nH]c2ccccc12)NC1(C(=O)NC2CCCCC2)CCCCC1)OC	none
Cc1ccc(/C=N\NC(=O)c2cncc(Br)c2)o1	none
O=c1cc(N2CCN(c3cccc(C(F)(F)F)c3)CC2)[nH]c(=O)n1-c1ccccc1	none
Cc1c(OCC(=O)C(C)(C)C)ccc2c3c(c(=O)oc12)CCCC3	none
CC(Cc1ccccc1)N(C)C(=O)CN1C(=O)c2ccccc2C1=O (stereo not drawn)	none
Cc1ccc(CC(=O)NC(C)CCc2ccccc2)cc1 (stereo not drawn)	none
CC(CCc1ccccc1)NC(=O)Cc1ccc(Br)cc1 (stereo not drawn)	none
FC(F)(F)c1cc(CNC2CCC23CCC(c2ccccc2)CC3)ccc1Cl (stereo not drawn)	none
Cc1ccc([N+](=O)[O-])cc1N=C(c1cccc([N+](=O)[O-])c1)N1CCOCC1	TTR transcr act 14.7 | HuH7 TTR inh inactive | TTR up confirm inactive
O=C1CN(C(=O)C2CCCCC2)C=CN1CCc1ccccc1Br	none
CCc1nnc(NC(=O)c2cccc(S(=O)(=O)N3CCc4ccccc43)c2)s1	TTR transcr act 15 | HuH7 TTR inh inactive | TTR up confirm inactive
CCOC(=O)Cn1nc(-c2ccccc2)ccc1=O	none
COC(=O)C1CN(CCc2ccccc2)CCS(=O)(=O)N1Cc1ccccc1F (stereo not drawn)	none
CCCCCCCCN1C(=O)[C@@H](CC(=O)NCC2CCCCC2)C[C@@]2(C(=O)OC)C1=C[C@H](COCc1ccccc1)O[C@@H]2C	none
Cc1ccccc1CN1CCCCC(NC(=O)C(C)(C)C)C1=O (stereo not drawn)	none
CCOC(=O)c1c(C)oc2ccc(O)c(CN3CCCCC3)c12	TTR transcr act 23.4 | HuH7 TTR inh inactive | TTR up confirm inactive
C[C@H]1[C@@H](OC(=O)NCc2cccs2)CC[C@@]23CCCN2C(=O)CCC[C@@H]13	none
Cc1cc(C)n(C(=O)Cn2nc(C)c(Cl)c2C)n1	none
COC(=O)[C@]12C[C@H](CC(=O)NCCCCc3ccccc3)C(=O)N(Cc3cccc4ccccc34)C1=C[C@H](COCc1ccccc1)O[C@@H]2C	none
Cc1cc(N2CCC[C@@H]2C)nc2ccccc12	none
C#CCNC(=O)C[C@H]1C[C@@]2(C(=O)OC)C(=C[C@H](COCc3ccccc3)O[C@@H]2C)N(Cc2ccco2)C1=O	none
C=CCNC(=S)Nc1sc2c(c1C(=O)OCC)CC(C)(CC)OC2 (stereo not drawn)	none
COC(=O)[C@]12CCCCC=C1N(Cc1ccc(OC)cc1)C(=O)[C@@H]2CC(=O)N1CCCC1	none
O=C(Nc1ccc(N2C(=O)CC(c3ccccc3)C2=O)c(Cl)c1)c1ccccn1 (stereo not drawn)	TTR transcr act 37.5 | HuH7 TTR inh inactive | TTR up confirm inactive
CC(=O)N1CCN(S(=O)(=O)c2ccc(Cl)cc2F)CC1	none
O=C(c1ccc(F)cc1)c1cnc(Nc2ccccc2)s1	TTR transcr act 15.0 | HuH7 TTR inh inactive | TTR up confirm inactive
Cc1ccc(N(CC(=O)NCC2CCCO2)C(=O)CCC(=O)Nc2nccs2)cc1C (stereo not drawn)	none
Cc1noc(C)c1NC(=O)N(C)C[C@H]1OCc2cn(nn2)CCCC(=O)N([C@H](C)CO)C[C@@H]1C	none
Cc1ccc(CCNC(=O)C2CCC(CNc3c(N4CCC(C)CC4)c(=O)c3=O)CC2)cc1 (stereo not drawn)	TTR transcr act 23 | HuH7 TTR inh inactive | TTR up confirm inactive
O=C(CSc1cccc[n+]1[O-])Nc1ccc(Br)cc1Br	none
NCCC(=O)Nc1ccc(Cl)cc1C(=O)c1ccc[nH]1	none
COC(=O)[C@@]12CCCCC=C1N(CCc1ccc(Cl)cc1)C(=O)[C@H]2CC(=O)NCCC(C)C	none
O=C(CN1C2=NCCCN2c2ccccc21)c1cccs1	none
O=C(Nc1ccc(-c2cnco2)cc1)c1ccc(Cl)cc1	none
CC(C)c1nc2sc3c(=O)[nH]c(=S)[nH]c3c2c2c1CCCC2	none
O=C(NCCO)[C@H](Cc1ccccc1)NC1(C(=O)NCCN2CCOCC2)CCCCC1	none
CCCn1c(C(C)Nc2nc(-c3ccc(OC)cc3)cs2)nc2ccccc21 (stereo not drawn)	none
COC(=O)[C@H]1C[C@]2(C/C=C(\C)CCC=C(C)C)c3ccccc3N[C@H]2N1	none
CCOC(=O)C1=CCN(S(=O)(=O)c2ccc(Cl)cc2)C1c1ccc(Cl)c(Cl)c1 (stereo not drawn)	none
Cc1ccc(NC(=O)CSc2nnc(CN3CCOCC3)n2-c2ccccc2)cc1	none
CCN=C1SC(C(=O)Nc2ccc(Cl)c(Cl)c2)CC(=O)N1CC (stereo not drawn)	TTR transcr act 20.4 | HuH7 TTR inh inactive | TTR up confirm inactive
CCCCn1c(=O)n(Cc2cccc(F)c2)c(=O)c2c1ncn2Cc1ccco1	TTR transcr act 19.3 | HuH7 TTR inh inactive | TTR up confirm inactive
C[C@H]1CCCN1c1ccc2c(c1)OCCCN(C1CC1)S2(=O)=O	none
Cc1cc(C)n(CCCC(=O)O)n1	none
CCOC(=O)c1cc(-c2ccccc2)n(CC(=O)O)c1C	TTR transcr act 11 | HuH7 TTR inh inactive | TTR up confirm inactive
Cc1ccc(/C=N/NC(=O)c2csc(C)c2)o1	TTR transcr act 23.0 | HuH7 TTR inh 16.4 | TTR up confirm inactive
